High-throughput results (PubChem)
Rows were chosen to be rich in hits. Some 1% of all compounds tested hit in one or more screens of this group.
FEN1 inh = qHTS Assay for the Inhibitors of Human Flap endonuclease 1 (FEN1) | 390,000 tested, 0.35% active | AID 588795, 2011 | Recombinant FEN1 flap cleavage, fluorescence, 15 min | Potency, µM (top dose mostly 114 µM), inactives show top-dose activity change, negative = inhibition, usual class: inhibitors | P39748; note: nearly all actives have a fitted effect of over 65% in size
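Compounds are tested as a concentration series against 10 nM FEN1; after a 15 min room-temperature preincubation, 50 nM substrate starts cleavage, with plate reads at 0 and 15 min. Normalized responses are fitted by a Hill equation.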
L3MBTL1 inh = qHTS Assay for the Inhibitors of L3MBTL1. Lethal(3)malignant brain tumor-like protein 1 (Homo sapiens), Q9Y468. AlphaScreen L3MBTL1–H3K9me1 peptide binding. Potency, µM (top dose mostly 57.1 µM), for inactives: at the highest dose activity, negative = inhibition, usual class: inhibitors. 230,000 tested, 0.66% active. AID 485360, 2010; note: nearly all actives have a fitted effect of over 60% in size
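L3MBTL1 (50 nM) pre-complexed 30 min with biotinylated H3(1-15)K9me1 peptide (75 nM), then compounds added for 30 min at room temperature; AlphaScreen streptavidin donor/nickel chelate acceptor beads (10 ug/mL final) read after 30 min dark incubation.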
WRN helicase inh = qHTS for Inhibitors of WRN Helicase; WRN helicase unwinding, fluorescent forked duplex, kinetic; Potency, µM (titrated, usually from 114 µM), for inactives: at the top dose activity change, negative = inhibition, actives largely listed as inhibitors; 360,000 tested, 0.46% active; AID 651768, 2012; note: nearly all actives have a fitted effect of over 55% in size
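Screening of the MLSMR collection measured strand separation of a quenched forked DNA duplex (100 nM) by 20 nM WRN with 2 mM ATP, all final. Compounds were preincubated with enzyme 15 min at room temperature.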
APEX1 inh = qHTS Assay for Inhibitors of the Human Apurinic/apyrimidinic Endonuclease 1 (APE1); 350,000 tested, 0.35% active; recombinant APE1, TAMRA/BHQ-2 abasic DNA cleavage fluorescence; DNA repair nuclease/redox regulator APEX1 (Homo sapiens), P27695; Potency, µM (titrated, usually from 65.8 µM), for the others: at the highest dose activity change, negative = inhibition, actives largely listed as inhibitors;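 note: plate controls were vehicle for no effect and reference inhibitor for full effect; nearly all actives have a fitted effect of over 55% in size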
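0.75 nM APE1 + cpd, 15 min RT; start w/ 50 nM TAMRA/BHQ-2 THF-abasic dsDNA; kinetic fluor 525/598 nm ×3 reads @60 s; Δ(read3−read1); normalized to DMSO and NSC13755 control wells.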
RECQ1 inh-1 = qHTS Assay for Inhibitors of RecQ-Like Dna Helicase 1 (RECQ1) | ATP-dependent DNA helicase Q1 (Homo sapiens), P46063 | RECQ1 DNA unwinding, red fluorescence kinetic read | Potency, µM (series often up to 57.3 µM), for the others: top-dose activity, negative = inhibition, actives largely listed as inhibitors | 240,000 tested, 0.54% active | AID 2549, 2010;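 note: plate controls were vehicle for no effect and no enzyme for full effect; nearly all actives have a fitted effect of over 30% in size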
Target sequence (P46063 whole entry, looked up): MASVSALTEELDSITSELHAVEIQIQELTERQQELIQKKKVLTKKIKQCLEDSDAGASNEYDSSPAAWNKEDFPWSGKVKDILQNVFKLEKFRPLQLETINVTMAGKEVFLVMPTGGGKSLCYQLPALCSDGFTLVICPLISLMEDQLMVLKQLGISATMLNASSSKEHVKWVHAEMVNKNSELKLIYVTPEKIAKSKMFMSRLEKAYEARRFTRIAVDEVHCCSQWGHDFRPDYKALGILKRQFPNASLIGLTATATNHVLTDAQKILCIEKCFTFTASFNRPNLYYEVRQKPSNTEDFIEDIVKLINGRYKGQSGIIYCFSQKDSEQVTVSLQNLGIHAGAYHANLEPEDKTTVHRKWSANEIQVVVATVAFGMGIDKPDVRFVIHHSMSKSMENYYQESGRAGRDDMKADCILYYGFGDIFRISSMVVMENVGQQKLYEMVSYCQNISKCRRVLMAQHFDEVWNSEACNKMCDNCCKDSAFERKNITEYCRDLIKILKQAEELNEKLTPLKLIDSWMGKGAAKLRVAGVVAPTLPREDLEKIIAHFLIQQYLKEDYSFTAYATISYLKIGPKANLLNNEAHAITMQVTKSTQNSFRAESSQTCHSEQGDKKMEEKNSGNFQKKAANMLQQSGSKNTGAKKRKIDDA
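50 nM RECQ1T1 preincubated 15 min with compound in Tris pH 8.0 buffer with MgCl2, DTT, Tween-20 and 2.5 ug/ml poly(dI-dC); started with 200 nM TAMRA/BHQ-2 forked duplex and 2 mM ATP. Unwinding read as fluorescence (525/598 nm), two reads 2 h apart.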
BLM helicase inh = qHTS Assay for Inhibitors of Bloom's syndrome helicase (BLM). RecQ-like DNA helicase BLM (Homo sapiens), P54132. 350,000 tested, 0.2% active. recombinant BLM DNA unwinding, fluorescence dequenching. AID 2528, 2010. Potency, µM (doses to about 56.1 µM), inactives show at the highest dose activity change, negative = inhibition, actives largely listed as inhibitors;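 note: plate controls were vehicle for no effect and no enzyme for full effect; nearly all actives have a fitted effect of over 35% in size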
RECQ1 conf = Confirmation qHTS Assay for Inhibitors of RecQ-Like Dna Helicase 1 (RECQ1). shares compounds with RECQ1 inh-1. RECQ1 helicase DNA unwinding, fluorescence. Potency, µM (top dose mostly 229 µM), for inactives: at the top dose activity change, negative = inhibition, actives largely listed as inhibitors. 610 tested, 28% active. AID 2708, 2010; note: nearly all actives have a fitted effect of over 45% in size
ADP FP counter = Counterscreen for RECQ1 Inhibitors: ADP Fluorescence Polarization Displacement Assay; 530 tested, 27% active; ADP fluorescence polarization displacement counterscreen; shares compounds with RECQ1 inh-1; AID 2711, 2010; Potency, µM (titrated, usually from 228 µM), for the others: at the top dose activity change, negative = inhibition, hits mostly inhibitors; note: nearly all actives have a fitted effect of over 45% in size
RECQ1 inh-2 = Confirmation qHTS Assay for Inhibitors of RecQ-Like Dna Helicase 1 (RECQ1) - Round 2 Cherry Picks. recombinant RECQ1 DNA unwinding, red fluorescence. 1,100 tested, 15% active. Potency, µM (titrated, usually from 119 µM), for inactives: top-dose activity, negative = inhibition, usual class: inhibitors. shares compounds with RECQ1 inh-1; note: nearly all actives have a fitted effect of over 50% in size
Active calls of the source: *; i = inactive; ? = inconclusive; nt = not tested or not shown; [ ] = another dose, or the depositor's remark. Calls come from the whole dose curve; as a rule, active = well fitted curve in the direction sought with a large enough effect; inconclusive = small, poorly fitted or top-dose-only effect, or another doubt; inactive = no such curve, though single readings can be large; an effect the other way counts as inactive or inconclusive. Unless noted, % is set by controls: 0 for no effect and ±100 for the full control effect; potency is the fitted concentration of half-maximal effect.

SMILES	FEN1 inh	L3MBTL1 inh	WRN helicase inh	APEX1 inh	RECQ1 inh-1	BLM helicase inh	RECQ1 inh-2	others
Cc1ccccc1OCc1nnc(SCC(=O)NCc2ccco2)n1C	-2%	-5%	-23%	7%	-1%	-2%	nt
O=C1NC(=O)C(=Cc2ccco2)S1	-22%	nt	-2%	nt	nt	nt	nt
CCCCCCCCCC[n+]1cccc2c3ccccc3ccc21	3%	nt	-9%	18%	1%	5%	nt
O=C1C=C(N(CCO)Cc2ccccc2)c2ccccc2C1=O	-18%	?	-5%	-1%	?	?	?
O=c1c2ccccc2nc2sc(Nc3ccc(Br)cc3)nn12	nt	nt	nt	-9%	nt	nt	nt
Cc1cn2c(=O)cc(COC(=O)c3ccc(NC(=O)c4ccccc4C)cc3)nc2s1	-7%	nt	nt	nt	nt	1%	nt
CS(=O)(=O)N(CC(=O)Nc1ccc(CC#N)cc1)c1ccc(C23CC4CC(CC(C4)C2)C3)cc1	-6%	-9%	-14%	5%	7.9µM*	-13%	?
CC1(C)CC=CC(COC(=O)c2ccccc2C(=O)O)C1 (stereo not given)	6%	nt	2%	nt	nt	nt	nt
O=C(CSc1nc2ccccc2[nH]1)N1c2ccccc2Sc2ccccc21	3%	-1%	-14%	?	?	-7%	?
CCc1cc2c(=O)c(-c3nc4ccccc4[nH]3)coc2c(CN2CCCCC2C)c1O (stereo not given)	-18%	0%	-12%	0%	?	-15%	nt
CN(C)c1ccc(/C=C2\SC(=S)N(Nc3ncc(C(F)(F)F)cc3Cl)C2=O)cc1	?	-11%	50µM*	-1%	10µM*	-11%	nt	RECQ1 conf=7.9µM*;ADP FP counter=14%[91.9 µM]
CCCCCc1c2c(cc(O)c1C(=O)O)OC(=O)c1cc(C(=O)CCCC)c(OC)cc1O2	?	-10%	?	?	13µM*	-3%	?
O=C(/C=C/c1ccco1)Nc1ccc(Cl)c(S(=O)(=O)N2CCOCC2)c1	-13%	-10%	-4%	-2%	i	-2%	nt
COc1ccc2[nH]cc(CCNc3ncnc4ccc(-c5cccnc5)cc34)c2c1	nt	nt	nt	-7%	-15%	-6%	nt
O=S(=O)(c1ccccc1)N1CC2CC(Br)C(Br)CC21 (stereo not given)	nt	nt	-3%	nt	nt	nt	nt
Cc1cccc(N2CCN(C(=O)CCS(=O)(=O)c3ccc(Br)cc3)CC2C)c1 (stereo not given)	-4%	nt	?	-2%	35µM*	-28%	40µM*
O=C(Nc1ccc(-c2nc3ccc(NC(=O)c4cccs4)cc3[nH]2)cc1)c1cccs1	?	nt	-23%[57.1 µM]	?	?	-5%	?
CCOC(=O)[C@]12Cc3c(cc(OC)c(OC)c3OC)[C@H]1N(C1CCCCC1)C(=O)c1cc(OC)ccc12	nt	nt	-1%	nt	nt	nt	nt
O=C(/C=C/c1ccco1)N1CCCC(c2ccccc2)C1 (stereo not given)	4%	-12%	-19%	-15%	?	-18%	?
COc1cc2nc(N3CCN(C(=O)C4CCCO4)CC3)nc(N)c2cc1OC (stereo not given)	-20%	5%	-4%	-4%	14%	-3%	nt
COC(=O)C1=C(C)N(c2cccc3ccccc23)C(=O)C1	5%	-7%	6%	-1%	?	0%	-20%
Oc1cc2c(cc1O)C(c1ccccc1)CNCC2 (stereo not given)	-4%	nt	6%	1%	-7%	-16%	nt
Cn1cccc1/C=C1\SC(=O)N(CC(=O)Nc2ccc(Cl)cc2)C1=O	3%	-6%	1%	4%	-7%	-1%	nt
C=CCNC(=O)c1cc2c(=O)c3ccccc3oc2nc1C	-12%	-4%	-4%	-12%	28µM*	-1%	-10%
O=C(O)CN1C(=O)/C(=C/C=C/c2ccccc2)SC1=S	-1%	11%	-1%	-3%	-8%	-3%	nt
SMILES	FEN1 inh	L3MBTL1 inh	WRN helicase inh	APEX1 inh	RECQ1 inh-1	BLM helicase inh	RECQ1 inh-2	others
Cc1ccc(S(=O)(=O)NCC(=O)N(CC(=O)NCC2CCCO2)Cc2ccco2)cc1 (stereo not given)	15%	?	-3%[57.1 µM]	?	22µM*	-28%	-14%
Cc1oc(-c2ccc(Cl)cc2)cc1-c1nn2c(-c3ccoc3C)nnc2s1	-1%	?	?	?	14µM*	10µM*	nt	RECQ1 conf=35µM*;ADP FP counter=14%[91.9 µM]
CCc1ccc(S(=O)(=O)c2nnn(-c3ccc(F)cc3)c2N)cc1	-1%	nt	nt	nt	nt	-3%	nt
CC1(C)c2ccccc2N2CCC(=O)NC21/C=C/c1ccco1 (stereo not given)	-1%	-1%	-6%	-3%	?	-7%	-4%
CCC(=O)OCCNc1cc(SCCC(=O)OC)c2nonc2c1[N+](=O)[O-]	?	-8%	-9%	28%	-8%	3%	nt
Cc1noc(NS(=O)(=O)c2ccc(N/C=C\C(=O)c3ccc(Br)cc3)cc2)c1C	6%	-18%	-24%	-1%	?	-11%	-22%
Cc1sc(-n2cccc2)c(C(=O)O)c1C	-2%	-14%	-24%[57.1 µM]	-4%	?	-11%	?
O=C(Nc1ccc(S(=O)(=O)N2CCCCC2)cc1)c1ccc(CN2CCc3ccccc3C2)cc1	-6%	-12%	-4%	-7%	?	-11%	-14%
